CBFb RUNX1 block: inhibitors of human CBF-beta and RUNX1 interaction; 230,000 tested, under 10 active; AlphaScreen CBFb-His/RUNX1-biotin binding, biochemical; Potency, µM (series often up to 59.8 µM), for inactives: at the top dose activity, negative = inhibition, actives largely listed as inhibitors; note: % of control where 0% means no effect
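Bead-based AlphaScreen assay; binding partners His-tagged CBF-beta and biotinylated RUNX1 at 30 nM each. Compound exposure 15 min after a 20-min protein preincubation; bead step 90 min; all steps at room temperature.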
L3MBTL1 block: L3MBTL1 (human) inhibition; Potency, µM (series often up to 57.1 µM), for the others: at the highest dose activity, negative = inhibition, usual class: inhibitors; 0.66% of 230,000 active; AlphaScreen L3MBTL1–H3K9me1 peptide binding; Q9Y468; AID 485360; note: potency is the fitted concentration of half-maximal effect; % is set by controls: 0 for no effect and ±100 for the full control effect; nearly all actives have a fitted effect of over 60% in size
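L3MBTL1 (50 nM) pre-complexed 30 min with biotinylated H3(1-15)K9me1 peptide (75 nM), then compounds added for 30 min at room temperature; AlphaScreen streptavidin donor/nickel chelate acceptor beads (10 ug/mL final) read after 30 min dark incubation.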
Six1-Eya2 blk: inhibitors of human Six1/Eya2 interaction; Q15475+O00167; AlphaScreen GST-Six1/His-Eya2 binding, biochemical; active compounds read low; activity change, % (concentration not given with the values); 0.56% of 360,000 active; in the data active = activity change below about -65%; inconclusive = mostly about -30% to -63%; note: % is set by controls: 0 for no effect and ±100 for the full control effect
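GST-Six1 + His-Eya2 (5X stock: 250/500 nM); Tris pH 8.0, 300 mM NaCl, 0.05% BSA, 0.02% Tween 20; GSH donor/Ni acceptor beads; 1 h 37 °C dark; AlphaScreen readout.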
MBNL1-CUG inh: MBNL1-poly(CUG) RNA binding inhibition. Q9NR56. TR-FRET MBNL1-His/biotin-(CUG)12 binding, 665/545 ratio. Potency, µM (titrated, usually from 57.5 µM), inactives show at the top dose activity change, negative = inhibition, usual class: inhibitors. 0.036% of 280,000 active. AID 2675; active = well fitted inhibition curve with a large enough effect in the signal ratio, with a control signal flat, not every such curve was filed as active; inconclusive = small, poorly fitted or top-dose-only effect, or effect the other way, or a change in a side signal; inactive = no such curve, though single readings can be large or run the other way; the % refers to the signal ratio; note: potency is the fitted concentration of half-maximal effect; % is set by controls: 0 for no effect and ±100 for the full control effect
Target sequence (Q9NR56 whole entry, looked up): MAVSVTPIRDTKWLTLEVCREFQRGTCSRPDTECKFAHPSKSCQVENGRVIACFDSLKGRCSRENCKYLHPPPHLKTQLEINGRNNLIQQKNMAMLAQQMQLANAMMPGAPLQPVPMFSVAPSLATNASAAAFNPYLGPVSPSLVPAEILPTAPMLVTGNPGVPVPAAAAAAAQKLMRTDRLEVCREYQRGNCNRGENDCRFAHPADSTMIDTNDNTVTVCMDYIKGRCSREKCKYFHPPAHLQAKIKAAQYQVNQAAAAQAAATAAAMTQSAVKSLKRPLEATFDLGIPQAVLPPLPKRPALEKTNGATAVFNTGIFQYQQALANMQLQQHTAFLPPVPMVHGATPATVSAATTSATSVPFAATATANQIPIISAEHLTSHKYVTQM
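Ratiometric TR-FRET (665 over 545 nm, excitation 340 nm) tracks disruption of MBNL1-His/biotin-(CUG)12 complex after 60 min at room temperature, with compounds at 92 nM to 58 uM final.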
Eya2 phos inh: inhibitors of human Eya2 phosphatase activity; recombinant Eya2, OMFP fluorescence dephosphorylation (OMFP is methylfluorescein phosphate); Potency, µM (highest dose often 76.9 µM), for inactives: at the highest dose activity, negative = inhibition, usual class: inhibitors; 0.006% of 330,000 active; O00167; note: potency is the fitted concentration of half-maximal effect; % is set by controls: 0 for no effect and ±100 for the full control effect
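Eya2 protein (added as 0.2 uM solution) was preincubated with compound for 10 min at ambient temperature in 50 mM HEPES pH 7.5, 50 mM NaCl, 5 uM MgCl2, 0.05% BSA, 1 mM DTT. OMFP (added at 50 uM) then reacted 10 min; fluorescence read at 485/525 nm.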
CtBP-E1A blk: inhibitors of CtBP/E1A interaction; AlphaScreen GST-E1A/His-CtBP binding, 1536-well; active compounds read low; activity change, % (concentration not given with the values); AID 651724; 0.49% of 340,000 active; in the data active = activity change below about -65%; inconclusive = mostly about -30% to -63%; note: % is set by controls: 0 for no effect and ±100 for the full control effect
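AlphaScreen with 125 nM GST-E1A and 125 nM His-CtBP (5X stocks) in Tris pH 8.0, 300 mM NaCl, BSA, Tween 20, TCEP. Compounds preincubated 2 h at 37 deg C, then glutathione donor/nickel acceptor beads added for 1 h at 37 deg C in dark.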
Starred values were filed as active, the others as inactive; ? = inconclusive; . = not tested or not shown; [ ] = remark or other dose. Only some compounds are listed: those with a hit (about 0.89% of all), similar ones and a draw of the others. Unless noted, calls come from the whole dose curve; as a rule, active = well fitted curve in the direction sought with a large enough effect; inconclusive = small, poorly fitted or top-dose-only effect, or another doubt; inactive = no such curve, though single readings can be large; an effect the other way counts as inactive or inconclusive.

SMILES	CBFb RUNX1 block	L3MBTL1 block	Six1-Eya2 blk	MBNL1-CUG inh	Eya2 phos inh	CtBP-E1A blk
CC(C)C1CC(CCNCc2ccc(N(C)C)cc2)(c2ccccc2)CCO1 (stereo not drawn)	-18.0%	-29.9%	-65.4*	-4.8%	1.0%	?
COc1ccc(/C=N/N2CCN(c3ccccc3OC)CC2)cc1OC	-8.2%	-4.8%	-2.3	11.4%	2.0%	-3.3
CC(=O)N1c2ccc(S(=O)(=O)NCCC(=O)Nc3ccc(OC(F)(F)F)cc3)cc2CC1C (stereo not drawn)	.	.	1.8	-11.8%	6.1%	-1.0
CN1c2ccc([N+](=O)[O-])cc2N(C)C1(C)c1ccccc1 (stereo not drawn)	.	14.1µM*	-76.5*	?	-18.6%	-79.7*
Oc1c(Cl)cc(Cl)cc1Sc1cc(Cl)cc(Cl)c1O	-21.6%	-11.4%	.	-24.2%	8.7%	.
Nc1c(Cl)ncnc1N/N=C/c1cccnc1	10.0%	.	-7.8	?	-29.0%	-8.4
CCCc1cc(N2CCN(C(=O)c3ccco3)CC2)n2c(nc3ccccc32)c1C#N	15.0%	.	?	?	-8.5%	-67.4*
Nc1c(Cl)ncnc1N/N=C/c1ccnc2ccccc12	-5.6%	7.2%	-22.4	?	4.1%	-16.4
CCOc1ccc(NC(=O)c2c(NC(=O)CNCCN3CCOCC3)sc3c2CCC3)cc1	.	.	?	4.5%	-8.5%	-82.3*
Cc1ccc2c(c1)SC1=NC(c3ccccc3)(C(F)(F)F)NC(=O)N12 (stereo not drawn)	-0.6%	4.6%	.	-0.2%	-1.0%	.
COc1ccc(N(CC(=O)NCc2ccccc2)C(=O)Cn2nnc(-c3ccccc3F)n2)cc1OC	3.8%	-6.3%	4.9	-2.4%	-10.4%	3.7
O=C(COc1ccc(Cl)cc1)N/N=C/c1cccc2cccnc12	.	.	?	15.7%	-15.4%	?
O=c1[nH]c(N/N=C\c2ccc3c(c2)OCO3)nc2ccccc12	-2.9%	-11.7%	?	?	3.4%	-68.4*
Cc1cc(C(=O)N/N=C/c2cc(Cl)cc([N+](=O)[O-])c2O)c2ccccc2n1	3.9%	?	-88.7*	?	-5.7%	-90.9*
O=C1/C(=C/c2ccco2)SC(=S)N1CC1CCCO1 (stereo not drawn)	?	15.8µM*	?	?	-0.5%	-15.8
COc1cccc(-c2cc3nc(NCc4ccccc4F)n(C)c(=O)c3s2)c1	.	.	3.5	.	.	6.3
COc1ccc(OC)c(/C=C/C(=O)OCC(=O)N2CCCC2)c1	.	4.7%	-10.2	.	0.7%	.
Cc1ccc(/C=N/NC(=O)C2CC(=O)N(c3ccccc3)C2)s1 (stereo not drawn)	3.0%	0.2%	15.9	?	2.9%	0.0
CO/N=C\CC(=O)Nc1ccc(Oc2ccccc2)cc1	-10.4%	10.1%	4.3	.	-19.3%	8.8
COc1cc(/C=N/Nc2ncnc3sc4c(c23)CCC4)ccc1O	-3.2%	-11.2%	-67.9*	.	2.5%	-82.7*
O=C(CN1CCOCC1)N/N=C/c1ccc(C(=O)O)cc1	-3.1%	.	4.9	1.6%	-2.5%	12.8
NC(=S)NN=Cc1cc(-c2cccc(N)c2)ccn1	.	.	-88.2*	.	.	-81.0*
C=CCN1C=C/C(=C\C=C(C#N)C#N)c2ccccc21	-5.3%	?	?	.	-19.0%	-78.6*
COc1ccc(NC(=O)c2c(NC(=O)CNCc3ccco3)sc3c2CCC3)cc1	5.8%	7.0%	-1.6	0.5%	-1.6%	-9.4
Cc1nc(-c2cnn(-c3ccccc3)c2)c2cc(C)oc2n1	8.1%	4.4%	-86.7*	5.9%	-29.0%	-87.9*
SMILES	CBFb RUNX1 block	L3MBTL1 block	Six1-Eya2 blk	MBNL1-CUG inh	Eya2 phos inh	CtBP-E1A blk
O=C(N/N=C\c1c(O)ccc2ccccc12)c1ccc(Cn2cccn2)o1	-12.3%	-6.0%	-85.6*	20.3%[11.5 µM]	15.6%	-73.0*
O=C(Cc1cccs1)Nc1ccc(S(=O)(=O)Nc2ncccn2)cc1	-23.8%	?	-17.4	-2.3%	7.6%	-0.9
Cc1cc(=O)oc2c(CN3CCCC3)c(O)c(Cl)cc12	.	.	9.4	25.9%	3.3%	15.8
O=C(O)c1cccc(-n2cccc2/C=C2\NC(=O)N(Cc3ccc(F)cc3)C2=O)c1	?	?	-21.3	?	0.0%	-11.6
C/C=C(\C)C(=O)OC1CC(C)(C)C[C@H]2C3=CC[C@@H]4[C@@]5(C)CCC(O[C@@H]6O[C@@H](C(=O)O)[C@@H](O)C(O[C@@H]7OC[C@H](O)[C@@H](O)[C@@H]7O[C@@H]7OC(CO)C(O)[C@@H](O)[C@@H]7O)C6O[C@@H]6OC(CO)C(O)C(O)C6O)[C@@](C)(CO)[C@@H]5CC[C@]4(C)[C@]3(C)CC(O)[C@@]12CO (stereo partly drawn)	.	-24.6%	-7.6	.	16.9%	7.2
CC(C)C(N)c1csc(Nc2ccc(C(F)(F)F)cn2)n1 (stereo not drawn)	.	.	-21.0	.	.	?
CCN1/C(=C\C(=S)Nc2ccccc2)Sc2ccccc21	?	-6.3%	?	56.3%	6.5%	-0.7
Cc1nn(-c2ccccc2)c(C)c1/C=C/C(=O)OCC(=O)NC1CCS(=O)(=O)C1 (stereo not drawn)	-3.5%	.	-2.6	6.6%	8.6%	-75.0*
COc1ccccc1NC(=O)C1=C(C)NC2=C(C(=O)CC(c3ccc(OC)c(OC)c3)C2)C1c1coc2ccccc2c1=O (stereo not drawn)	-21.4%	-5.2%	-78.4*	15.0%	-10.7%	-20.4
O=C(CCc1ccccc1O)N/N=C/c1ccc(Sc2cccc3cccnc23)o1	-23.3%	.	-87.8*	15.2%	-15.1%	-92.2*
Cc1nnsc1C(=O)N/N=C/c1ccc2ccccc2c1O	?	2µM*	-87.2*	21.2%	6.0%	-71.3*
CC(=NNC(=S)N1CCCCC1)c1cccc(C)n1	.	.	-91.0*	.	.	-0.4
C/C(=N\NC(=S)NC1CCCCC1)c1ccc(Cl)c(Cl)c1	6.8%	.	-3.6	-16.1%	-0.2%	-2.6
COc1ccc(NC(=O)c2c3c(nc4ccccc24)CCC3)cc1S(=O)(=O)N1CCOCC1	?	31.6µM*	-3.9	.	-3.8%	-12.4
O=C(N/N=C\c1ccccn1)c1ccccc1O	?	.	?	19.6%	0.8%	?
COc1ccc(/C=N/Nc2nc(-c3cccnc3)nc3ccccc23)cc1OC	9.2%	5.4%	8.3	?	22.6%	0.0
CC(=O)OC[C@@H]1O[C@H](C/C=N\O[C@@H](C)c2cn([C@H]3COC[C@H]3O)nn2)C=C[C@@H]1OC(C)=O	12.1%[13.1 µM]	.	.	.	.	.
CC1C/C(=C/c2ccco2)C(=O)/C(=C/c2ccco2)C1 (stereo not drawn)	-3.1%	3.16µM*	.	10.0%	-4.1%	.
CSC(=S)NN=C(C)c1cccc(C)n1	.	.	-91.2*	.	.	-92.5*

Screening results from PubChem.
